# SKOV3 invasion: blocks SKOV3ip1 adhesion and invasion in omental model | SKOV3ip1-GFP adhesion/invasion on 3D omental model, fluorescence | hit rate 0.1% among 46,000 | Potency, µM (doses to about 45.8 µM), for the others: at the highest dose activity change, negative = inhibition, hits mostly inhibitors;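 further: plate controls were DMSO wells for no effect and tomatine positive control wells for full effect; nearly all actives have a fitted effect of over 65% in size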
#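 Adhesion/invasion was scored as fixed GFP-labeled SKOV3ip1 cell counts (488/509 nm), normalized to DMSO and tomatine controls. Cancer cells in serum-free medium, with four compound doses (0.36-46 umol/L), sat 2 hr at RT then 16 hr at 37 C on a 48 hr fibroblast/mesothelial/ECM culture.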
# p53null 39C tox: p53 null cell cytotoxicity, nonpermissive temperature; H1299 p53-null (neo) cells, 39C, ATPlite viability, 24 h; Potency, µM (highest dose often 46.1 µM), for inactives: at the highest dose activity, negative = cell killing, hits mostly cytotoxic; hit rate 0.97% among 55,000; AID 904;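 further: 0% = DMSO only and -100% = full killing by 100 µM tamoxifen; nearly all actives have a fitted effect of over 50% in size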
#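 Luminescent ATP signal reported cell survival after H1299 lines (neo, p53 null; or p53 A138V) received up to 46 uM compound and 24 hr incubation at 39C.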
# pS6 MEF inh: inhibitors of mTORC1 signaling in Tsc2-/- p53-/- MEF cells; Tsc2-/- p53-/- MEF, phospho-rpS6 immunofluorescence/PI, 24 h; Potency, µM (series often up to 38.3 µM), for the others: top-dose activity change, negative = inhibition, actives largely listed as inhibitors; hit rate 0.78% among 44,000;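 further: plate controls were DMSO for no effect and rapamycin for full effect; nearly all actives have a fitted effect of over 50% in size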
#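 Plate MEFs (Tsc2-/-, p53-/-, empty vector) in DMEM/10% FBS; after 24 h add compound, incubate 24 h at 37 degree Celsius; fix in PFA/TX-100, block, stain phospho-rpS6 and 10 uM PI; scan at 488 nm; report % positive cells.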
# S16 F2sN tox: cytotoxicity in S16 Pmp22-F2sN Schwann cells | S16 Pmp22-F2sN Schwann cells viability, CellTiter-Glo, 24 h | Potency, µM (titrated, usually from 57.5 µM), without a hit: top-dose activity change, negative = cytotoxicity, usual class: cytotoxic | hit rate 0.48% among 43,000 | AID 1508642; further: nearly all actives have a fitted effect of over 65% in size
#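 S16 Schwann cells carrying the Pmp22-F2sN reporter, seeded in 1536-well format, were exposed to library compounds for 24 h at 37C. Viability was read as CellTiter-Glo luminescence after 15 min at room temperature.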
# PMP22 txn: modulators of PMP22 gene transcription in S16 Schwann cells; S16 Pmp22-F2sN Schwann cells (luciferase reporters placed in the Pmp22 gene), FLuc/NLuc coincidence luminescence, 24 h; Potency, µM (series often up to 57.5 µM), for inactives: top-dose activity change, negative = inhibition, most hits filed as inhibitors; hit rate 2% among 43,000; AID 1508649; active means clear falling dose curves in both reporters; inconclusive means both reporters move, but less clearly or upward; inactive means either reporter flat; the % is the NLuc reporter signal
#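 Transcriptional readout in edited S16(c9) cells: two luciferases reported from the Pmp22 locus, measured in turn after 24 h compound incubation.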
# p53null 32C tox: selectivity test: cytotoxicity in p53 null cells, permissive temperature. H1299-neo p53 null cells, ATP luminescence, 24 h, 32C. Potency, µM (highest dose often 46.1 µM), without a hit: top-dose activity change, negative = cytotoxicity, usual class: cytotoxic. hit rate 0.62% among 55,000;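 further: 0% = DMSO only and -100% = full killing by 100 µM tamoxifen; nearly all actives have a fitted effect of over 55% in size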
#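 H1299-neo (p53 null) cells, 600/well, treated 24 h at 32C with compound up to 46 uM; ATPlite luminescence viability, normalized to DMSO and 100 uM tamoxifen; AC50 by Hill fit.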
# Starred values were filed as active, the others as inactive; i = inactive; ? = inconclusive; / = no result shown; [ ] = remark or other dose. This is a sample that favours compounds with a hit; in the whole collection about 3% have one here. Unless noted, the call rests on the fitted dose curve; in most records, active means well fitted curve in the direction sought with a large enough effect; inconclusive means small, poorly fitted or top-dose-only effect, or another doubt; inactive means no such curve, though single readings can be large; an effect the other way counts as inactive or inconclusive. Unless noted, on the % scale 0 is the no-effect control and ±100 the full control effect; potency means the concentration at half of the fitted maximal effect.
SMILES,SKOV3 invasion,p53null 39C tox,pS6 MEF inh,S16 F2sN tox,PMP22 txn,p53null 32C tox
CCCN(CCC)CCCNC(=O)C1CCN(c2nc3ccc(CC)cc3s2)CC1,?,?,16.5µM*,28.2µM*,?,?
Cc1ccc2sc(N(CCCN(C)C)C(=O)c3ccco3)nc2c1C,i,?,11.7µM*,?,?,-12.8%
Cn1c(=O)c2c(nc(NCc3ccccc3)n2Cc2ccccc2)n(C)c1=O,-6.7%,-5.0%,-6.7%,?,13.4µM*,-12.1%
CCCCN(C)CC(O)Cn1cc(/C=C/C(=O)c2ccc(Br)cc2)c2ccccc21 (configuration not stated),?,12.6µM*,?,?,?,?
O=C(NC1CCN(Cc2ccccc2)CC1)c1ccc(Cn2c(=O)c3ccccc3n(Cc3ccccc3)c2=O)cc1,i,14.8%,-7.5%,5.8%,-31.5%,6.2%
CCOC(=O)c1ccc(N2C(=O)c3n[nH]c(C)c3C2c2cccc(Br)c2)cc1 (configuration not stated),-4.8%,?,16.5µM*,?,?,17.5%
Cc1ccc(C(Nc2ccccn2)c2ccc3cccnc3c2O)cc1 (configuration not stated),-28.0%,3.98µM*,-19.1%,31.6µM*,?,?
CC1CCN(S(=O)(=O)c2ccc3nc(Nc4cccc(C(F)(F)F)c4)ccc3c2)CC1,-18.4%,11.2µM*,?,?,?,-17.2%
O=C(c1ccc(CS(=O)c2ccccc2Cl)o1)N1CCN(c2cccc(Cl)c2)CC1 (configuration not stated),i,?,?,-8.8%,?,-21.8%
CCc1ccc(C2=CC(c3cccc(OC)c3OC)n3c(nc4ccccc43)N2)cc1 (configuration not stated),13.3%,?,0.1%,?,?,14.1µM*
CC1=C[C@@H]2[C@@H]([C@@H](O)C[C@@]3(C)[C@H]2C[C@@H](C)[C@]3(O)C(=O)CO)[C@@]2(C)Cc3cnn(-c4ccccc4)c3C=C12,-18.2%,/,/,/,/,/
Oc1ccc2ccccc2c1SSc1c(O)ccc2ccccc12,26.4µM*,/,/,/,/,/
Cc1cccc(-c2nnc(SCC(=O)Nc3ccc(C)c(C)c3)o2)c1,1.8%,-6.5%,-10.0%,0.2%,-25.5%,-10.4%
COc1cccc(C2=CC(c3ccccc3F)n3ncc(C(=O)Nc4ccc(C)cc4)c3N2)c1 (configuration not stated),1.6%,20.8%,-16.3%,?,?,41.4%
O=C(NCc1ccccc1)c1cc2sccc2n1Cc1ccc(Cl)cc1,i,14.8%,-9.7%,15.4%,-21.7%,-9.2%
N#Cc1ccc(NS(=O)(=O)c2ccc(-c3cnc(C4CC4)o3)cc2)cc1,i,-5.6%,12.2%,?,?,-7.8%
CC(C)NC(=O)C1CCN(C(=O)c2cc3sccc3n2Cc2ccc(Cl)cc2)CC1,-2.7%,-6.6%,0.6%,?,9.46µM*,14.5%
O=S(=O)(NCC(c1ccco1)S(=O)(=O)c1cccs1)c1ccccc1 (configuration not stated),i,34.0%,-15.8%,31.6µM*,?,3.8%
CC1=Nc2cc(C(=O)N3CCCCC3)ccc2Sc2ccc(C)cc21,i,-3.9%,-4.0%,12.9%,-25.8%,11.3%
CN(C(=O)c1ccc(F)cc1C(F)(F)F)C1CCN(c2nnc(-c3ccnn3C)c3ccccc23)CC1,-25.6%,/,/,/,/,/
COc1cccc(C2=C(C(C)=O)Sc3nncn3N2C(C)=O)c1,-17.7%,-1.5%,-10.0%,?,?,-8.5%
COc1cc(-c2nc(SCC(=O)Nc3ccc4c(c3)OCO4)c(-c3ccccc3)[nH]2)cc(OC)c1OC,?,?,-16.1%,?,-57.6%,17.2%
Cc1cccc(NC(c2cccc(Cl)c2)c2ccc3cccnc3c2O)n1 (configuration not stated),i,2.51µM*,?,?,?,?
CCOc1cc2ncc(C#N)c(Nc3ccc(OCc4ccccn4)c(Cl)c3)c2cc1NC(=O)C=CCN(C)C,-10.3%,/,/,/,/,/
O=C(CSc1nc(-c2ccccc2)[nH]c1-c1ccccc1)Nc1ccc2c(c1)OCO2,-12.0%,?,?,35.5µM*,?,11.0%
SMILES,SKOV3 invasion,p53null 39C tox,pS6 MEF inh,S16 F2sN tox,PMP22 txn,p53null 32C tox
Cc1ccc(O)c(NC(=O)c2noc3c2CCCC3)c1,i,10µM*,-1.4%,/,/,?
CCCCN(C)CC(O)Cn1cc(/C=C/C(=O)c2ccc(C)cc2)c2ccccc21 (configuration not stated),?,22.4µM*,?,?,?,15.8µM*
Cn1cnc(-c2cc3nccc(Oc4ccc(NC(=S)NC(=O)Cc5ccccc5)cc4F)c3s2)c1,7.6%,/,/,/,/,/
CCN1CCN(Cc2ccc(-c3cc4c(N[C@H](C)c5ccccc5)ncnc4[nH]3)cc2)CC1,2.9%,/,/,/,/,/
Cc1csc2nc(COC(=O)c3cccc(NC(=O)COc4ccccc4Cl)c3)cc(=O)n12,i,6.31µM*,0.0%,22.7%,-4.9%,?
O=C(/C=C/c1cn(CC(O)CN2CCCCCC2)c2ccccc12)c1ccc(Br)cc1 (configuration not stated),-4.7%,15.8µM*,?,-9.2%,?,0.5%
CCOc1ccc(N(C)C(=O)CS(=O)(=O)c2cccc3nsnc23)cc1,i,8.7%,-0.1%,-0.2%,-14.0%,5.0%
O=C(CSCc1cc(=O)c2ccccc2[nH]1)Nc1cccc(C(F)(F)F)c1,11.4%,-5.5%,0.5%,2.7%,3.3%,-7.6%
C[C@@H](N)c1ccc(C(=O)Nc2ccnc3[nH]ccc23)cc1,-11.1%,/,/,/,/,/
Cc1ccc(C(C)C)c(OCC(=O)Nc2cc(-c3nc4ccccc4[nH]3)ccc2C)c1,-14.6%,7.94µM*,13.1µM*,?,?,?
Cc1cc([C@@H](C)Nc2ccccc2C(=O)O)c2nc(N3CCOCC3)cc(=O)n2c1,-13.5%[92.2 µM],/,/,/,/,/
COc1ccc(S(=O)(=O)NCC(c2ccco2)S(=O)(=O)c2cccs2)cc1OC (configuration not stated),6.0%,-1.1%,-2.5%,20µM*,?,1.9%
COc1ccc(NC(=O)CSc2nc(-c3cccs3)cc(C(F)(F)F)n2)cc1Cl,i,-13.5%,-27.4%,0.3%,?,-0.9%
COc1ccc(F)cc1S(=O)(=O)NCC(c1ccco1)S(=O)(=O)c1cccs1 (configuration not stated),8.7%,-29.3%,-11.8%,12.6µM*,9.46µM*,7.1%
CC(=O)C1=C(c2ccc(Cl)c(Cl)c2)N(C(C)=O)n2cnnc2S1,?,-22.5%,14.7µM*,?,?,12.1%
CCOC(=O)c1c(C)c(-c2ccccc2)n(CC(=O)Nc2cccc(C)c2C)c1C,i,-12.7%,0.8%,9.8%,?,-4.8%
CC(=O)OCC(=O)[C@@]1(O)[C@H](C)C[C@H]2[C@@H]3C=C(C)C4=Cc5c(cnn5-c5ccccc5)C[C@]4(C)[C@@H]3[C@@H](O)C[C@@]21C,-1.9%,/,/,/,/,/
NC(=O)NN=Cc1ccc([N+](=O)[O-])o1,12.2%,/,/,/,/,/
